Screening data (PubChem BioAssay)
FMDV antiviral = High Throughput Screening for Foot and Mouth Disease Virus Antivirals. Potency, µM (doses to about 57.9 µM), usual class: inhibitors. AID 1159524, 2015. actives 1.2% (n = 410,000). FMDV antiviral cell-based qHTS; calls by dose curve; tested in HEK293T cells; further: read-out not given here; nearly all actives have a fitted effect of over 45% in size
HCV inhibitor = qHTS Assay for Inhibitors of Hepatitis C Virus (HCV). Huh7.5.1 HCVcc-Cre infection, luciferase reporter, 44 h. Potency, µM (top dose mostly 41.8 µM), hits mostly inhibitors. actives 3.4% (n = 340,000); active means well fitted inhibition curve with a large enough effect; inconclusive means small, poorly fitted or top-dose-only effect, or another doubt; inactive means no such curve, though single readings can be large or run the other way
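Seed cells (1,000/well) for 4 h; treat with compound and infect with HCVcc-Cre, moi about 0.5. Incubate 44 h, then detect luciferase activity.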
Marburg entry inh = qHTS for inhibitors of binding or entry into cells for Marburg Virus; Marburg virus pseudotyped entry inhibition, cell reporter; Potency, µM (highest dose often 37.8 µM), most hits filed as inhibitors; actives 1.8% (n = 300,000); calls by dose curve; tested in HEK293 cells
Lassa entry inh = qHTS for Inhibitors of binding or entry into cells for Lassa Virus. Lassa virus pseudotype entry inhibition, cell reporter. Potency, µM (top dose mostly 37.9 µM), most hits filed as inhibitors. actives 1.2% (n = 300,000). AID 540256, 2011; calls by dose curve; tested in HEK293 cells; further: nearly all actives have a fitted effect of over 50% in size
CHX counter = Cycloheximide Counterscreen for Small Molecule Inhibitors of Shiga Toxin | cell reporter, cycloheximide protein synthesis inhibition counterscreen | max response, % | actives 12% (n = 300,000) | AID 2314, 2010; in the data active means max response mostly above about 13%, no sharp cut-off; inactive means mostly below about 14%; further: read at 38.3 µM for the half of the compounds with a filed dose
Shiga inhibitor = A qHTS for Small Molecule Inhibitors of Shiga Toxin; inhibition, % at 38.7 µM; Vero cells, Shiga toxin protein synthesis inhibition reporter; actives 9.2% (n = 290,000); in the data active means inhibition mostly above about 28%, no sharp cut-off; inactive means mostly below about 43%
Large screens that a line does not name were inactive. In the library only some 13% were active in any assay of this set; here they are far more common.

CNc1snc(C)c1C(=O)OC(C)C(=O)c1ccc(F)cc1 (stereo unspecified)	FMDV antiviral inconclusive, HCV inhibitor 11.2µM (no result: Marburg entry inh, Lassa entry inh, CHX counter, Shiga inhibitor)
Cc1sc(NC(=O)c2ccc(F)cc2)c(CN2CCCCCC2)c1C	HCV inhibitor inconclusive, Marburg entry inh inconclusive, Lassa entry inh inconclusive, CHX counter 43, Shiga inhibitor 175
Oc1ccccc1/C=N/Nc1cccc2cccnc12	HCV inhibitor inconclusive, Marburg entry inh inconclusive, CHX counter 30, Shiga inhibitor 101
Cc1cccc(C(CC(=O)O)n2cccc2)c1 (stereo unspecified)	none
CCNC(=S)Nc1sc2c(c1C#N)CCC(C)C2 (stereo unspecified)	HCV inhibitor inconclusive, Marburg entry inh inconclusive
CCOc1cccc(OCCn2cnc3ccccc3c2=O)c1	Shiga inhibitor 35.0
CC(C)(C)C1CCC2(CC1)NC(=S)N(c1ccccc1)N2 (stereo unspecified)	CHX counter 24, Shiga inhibitor 42
COc1ccc(C(=O)Nc2cccc(C(=O)NCc3ccco3)c2)cc1	HCV inhibitor inconclusive, Lassa entry inh inconclusive, CHX counter 12
CN(/N=C/c1ccccc1O)C(=S)c1ccccc1	Marburg entry inh inconclusive, CHX counter 25
O=C(NNC(=O)c1ccccc1[N+](=O)[O-])c1ccccc1[N+](=O)[O-]	none
CSc1ncc(C(=O)NCc2cccc(F)c2)c(-c2ccccc2)n1	Lassa entry inh inconclusive (no result: HCV inhibitor, Marburg entry inh, CHX counter, Shiga inhibitor)
Cc1nc2c(c(C)nn2C(C)(C)C)c(C)c1CCC(=O)Nc1ccc(F)cc1	Marburg entry inh inconclusive (no result: HCV inhibitor, CHX counter, Shiga inhibitor)
O=C(NCc1ccccc1Cl)C(=O)NCC1OCCN1S(=O)(=O)c1cccs1 (stereo unspecified)	CHX counter 21
O=C(CN(Cc1ccco1)C(=O)c1ccc(F)cc1F)Nc1ccccc1C(F)(F)F	none (no result: Marburg entry inh, Lassa entry inh, CHX counter, Shiga inhibitor)
c1ccc(CNc2ncnc3ccccc23)cc1	FMDV antiviral inconclusive, HCV inhibitor inconclusive, Marburg entry inh inconclusive, Lassa entry inh inconclusive
Clc1ccc(CSc2nnc(-c3ccc4c(c3)OCO4)o2)cc1	Marburg entry inh inconclusive
COc1cccc(NC(=O)CCc2c(C)nn(-c3ccc(N4CCOCC4)nn3)c2C)c1	none
c1ccc(-c2noc(CN3CCCC(OCc4ccccn4)C3)n2)cc1 (stereo unspecified)	none (no result: Marburg entry inh, Lassa entry inh)
CC(C)(C)OC(=O)N1Cc2ccccc2C[C@H]1C(=O)N1CCC[C@H]1C(=O)O	none
Cc1ccc(O)c(/C=N/NC(=O)Cc2ccc(Cl)cc2)c1	HCV inhibitor inconclusive (no result: Marburg entry inh, Lassa entry inh)
O=C(c1ccccc1)c1c[nH]cc1-c1ccccc1	none
c1ccc(CN2CCC(=NNc3nc4ccccc4[nH]3)CC2)cc1	Marburg entry inh inconclusive, Lassa entry inh inconclusive, CHX counter 33
CC(=O)NC(Cc1cc(C)ccc1C)C(=O)N1CCN(C(=O)Nc2ccc(C(C)=O)cc2)CC1 (stereo unspecified)	CHX counter 17
CCCCOc1ccc(-c2nnc(N)s2)cc1	CHX counter 21
CCn1c(SCC(=O)N2CCc3ccccc32)nnc1-c1c[nH]c2ccccc12	FMDV antiviral 31.6µM, Marburg entry inh inconclusive, Lassa entry inh inconclusive
O=C(CN(C(=O)c1csnn1)c1ccccc1F)NC1CCCCC1	none
CC(C)(C)OC(=O)NCc1ccc(CNC(=O)c2nc[nH]c2C(=O)NCc2ccc(CNC(=O)OC(C)(C)C)cc2)cc1	FMDV antiviral 13µM, HCV inhibitor inconclusive (no result: Marburg entry inh, Lassa entry inh, CHX counter, Shiga inhibitor)
COc1ccc(CCN2C(=O)c3[nH]nc(-c4ccccc4O)c3C2c2ccccc2)cc1OC (stereo unspecified)	FMDV antiviral inconclusive, HCV inhibitor 11.2µM, Marburg entry inh inconclusive, Lassa entry inh 17.8µM
O=C(OCC(=O)N1CCNC1=O)c1ccccc1Cl	none (no result: HCV inhibitor, Marburg entry inh, Lassa entry inh, CHX counter, Shiga inhibitor)
COc1ccc(NC(=O)CSc2c3c(nc4ccccc24)CCC3)c(OC)c1	FMDV antiviral inconclusive, Marburg entry inh 2.2µM
C/C(=N\NC(N)=O)c1ccc(-n2ccnc2)cc1	none
CCOc1ccc(-c2cc(C(=O)Nc3ccc4c(c3)OCCO4)c3ccccc3n2)cc1	HCV inhibitor inconclusive, Marburg entry inh inconclusive, CHX counter 23, Shiga inhibitor 52
Fc1ccc(-n2nnc(-c3ccccc3Cl)n2)cc1	none
O=C(C1CCCCC1)N1CCC(CO)(Cc2ccccc2Cl)CC1	none (no result: Marburg entry inh, Lassa entry inh)
CC(=O)N1N=C(c2cccc([N+](=O)[O-])c2)OC1c1ccc(Cl)cc1Cl (stereo unspecified)	FMDV antiviral inconclusive, HCV inhibitor 10µM
CN(C)CC/C=C1/c2cc(F)ccc2Sc2ccc(Cl)cc21	HCV inhibitor inconclusive, Marburg entry inh inconclusive, Lassa entry inh inconclusive (no result: CHX counter, Shiga inhibitor)
O=C(Nc1cccc(-c2csc(Nc3ccc(Cl)cc3)n2)c1)c1cccc(C(F)(F)F)c1	FMDV antiviral inconclusive, HCV inhibitor 3.16µM, CHX counter 12.3, Shiga inhibitor 42.2 (no result: Marburg entry inh, Lassa entry inh)
COc1cccc(NC(=O)N2CCC(NC(=O)C(Cc3ccccc3OC)NC(C)=O)CC2)c1 (stereo unspecified)	none (no result: Lassa entry inh)
CCN(CC)c1ccc(C(=O)NC(=S)N2CCN(Cc3ccc4c(c3)OCO4)CC2)cc1	HCV inhibitor 11µM
Cc1ccccc1/C(N)=N/OC(=O)c1ccc(F)cc1	HCV inhibitor inconclusive, CHX counter 47, Shiga inhibitor 107 (no result: Marburg entry inh, Lassa entry inh)
COc1ccc(-c2csc(NC(=O)c3ccc(OCC(=O)N4CCOCC4)c(OC)c3)n2)cc1OC	FMDV antiviral 14µM, HCV inhibitor inconclusive, Marburg entry inh 11µM, Lassa entry inh inconclusive
COC(=O)NNC(=O)CCCOc1ccc(Cl)cc1Cl	none
CSCC(=O)Nc1ccc(F)c(Cl)c1	none
CCc1ccc(CN(C)C(=O)CCc2nnc(Cc3cccc(C)c3)o2)nc1	none
CC(C)N(CCNC(=O)COc1ccc2oc3c(c2c1)CCCC3)C(C)C	HCV inhibitor 13µM, Marburg entry inh inconclusive
CCC(NS(=O)(=O)c1ccc(C)cc1)C(=O)N1CCC2(O)CCCCC2C1 (stereo unspecified)	none
O=C(Nc1ccccc1)N1CC2(CCN(C(=O)c3cnccn3)CC2)C1	none (no result: HCV inhibitor, Marburg entry inh, Lassa entry inh, CHX counter, Shiga inhibitor)
CN[C@@H]1C[C@@H](c2ccc(Cl)c(Cl)c2)c2ccccc21	Marburg entry inh 4.6µM, Lassa entry inh 13µM (no result: FMDV antiviral, HCV inhibitor)
COCn1c(-c2ccc(OC)cc2)nc2ccccc21	CHX counter 51, Shiga inhibitor active
COc1ccc(OC)c(C2C=C(c3ccc(C)c(C)c3)Nc3nnnn32)c1 (stereo unspecified)	HCV inhibitor inconclusive, Marburg entry inh inconclusive, Lassa entry inh 5µM
